TDP1 cell CPT: DT40-hTDP1 cell growth loss with CPT; chicken DT40 Tdp1-/-;hTDP1 cells + 20 nM CPT, ATP luminescence, 48 h; Potency, µM (titrated, usually from 46.2 µM), for inactives: at the top dose activity change, negative = growth inhibition, hits mostly inhibitors; 420,000 compounds, 12% hits; also: potency is read from the fitted curve at half-maximal effect; nearly all actives have a fitted effect of over 55% in size
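Chicken DT40 Tdp1-/- cells complemented with human TDP1, 400 cells/well, exposed to compounds plus 20 nM camptothecin for at least 48 h at 37 C; viability read as ATP content by CellTiter-Glo luminescence.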
TDP1 cell noCPT: qHTS for Inhibitors of human tyrosyl-DNA phosphodiesterase 1 (TDP1): qHTS in cells in absence of CPT; Potency, µM (doses to about 46.2 µM), inactives show top-dose activity change, negative = growth inhibition, hits mostly inhibitors; 420,000 compounds, 15% hits; DT40 Tdp1-/- hTDP1 cells, no CPT, ATP luminescence, 48 h; AID 686978, 2013; also: potency is read from the fitted curve at half-maximal effect; nearly all actives have a fitted effect of over 55% in size
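Readout: luminescence from CellTiter-Glo after 30 min in the dark at RT. Cells: DT40 Tdp1-/- with stable hTDP1, 400/well. Exposure: compounds alone, ≥48 hr, 37 °C.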
ELG1 DNA repair: blocks ELG1-dependent DNA repair in HEK293T cells; HEK293T ELG1-luciferase reporter, luminescence, 16 h; DNA damage induced by 5-fluorouridine; Potency, µM (highest dose often 46.1 µM), without a hit: at the top dose activity change, negative = inhibition, usual class: inhibitors; 330,000 compounds, 2.3% hits; AID 504467; also: potency is read from the fitted curve at half-maximal effect; nearly all actives have a fitted effect of over 55% in size
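5-Fluorouridine DNA damage + compound/DMSO, 2,000 cells/well, 16 h, 37 °C/5% CO2. ONE-Glo, 30 min RT, luminescence. Readout = decrease in reporter signal.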
HT1080NT lethal: kills 2HG-producing HT-1080-NT fibrosarcoma cells; HT-1080-NT fibrosarcoma viability, CellTiter-Glo ATP luminescence, 48 h; Potency, µM (series often up to 46.1 µM), for the others: at the highest dose activity, negative = less viability, usual class: cytotoxic; 360,000 compounds, 1.6% hits; AID 686970;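 also: NT is the 2HG producing partner of a matched IDH1 knockdown line; potency is read from the fitted curve at half-maximal effect; 0% = DMSO-treated cells and -100% = media-only wells without cells; nearly all actives have a fitted effect of over 55% in size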
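Viability of the 2HG-overproducing fibrosarcoma line after 48 hours of compound exposure at 37 degrees C was determined by luminescence with CellTiter-Glo, and concentration-effect curves were then fitted and categorized.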
HT1080 IDH1KD tx: kills HT-1080 cells with IDH1 knockdown. HT-1080 IDH1 knockdown viability, ATP luminescence, 48 h. Potency, µM (highest dose often 46.1 µM), for inactives: at the top dose activity, negative = toxicity, most hits filed as cytotoxic. 360,000 compounds, 2% hits. AID 686971;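 also: potency is read from the fitted curve at half-maximal effect; 0% = DMSO wells and -100% = cell-free medium wells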
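HT-1080-IDH1KD cells (IDH1 knocked down), 750/well in RPMI with 5% FBS, treated with compound 48 h at 37 degrees C. Viability by CellTiter-Glo luminescence, normalised to DMSO and no-cell wells; concentration-response curves classed.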
IL-1B inflam inh: blocks inflammasome-driven IL-1 beta release; 360,000 compounds, 4.7% hits; THP-1 LPS/ATP IL-1B secretion, AlphaLISA, 16 h; stronger effect = lower value; activity change, % at 57.5 µM; in the data active = activity change below about -50%; inconclusive = mostly about -30% to -49%
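THP-1 cells pretreated 1 hr with compounds (up to 57.5 uM final), then stimulated with LPS (250 ng/mL final) plus ATP (1.25 mM final); secreted IL-1B measured by AlphaLISA after 16 hr, decreased signal indicating inhibition.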
* = called active by the depositor; ? = inconclusive; nt = not tested or not shown; ! = a repeat was not active; [ ] = another dose, or the depositor's remark. Only some compounds are listed: those with a hit (about 19% of all), similar ones and a draw of the others. Unless noted, calls follow the shape of the dose curve; as a rule, active = well fitted curve in the direction sought with a large enough effect; inconclusive = small, poorly fitted or top-dose-only effect, or another doubt; inactive = no such curve, though single readings can be large; an effect the other way counts as inactive or inconclusive. Unless noted, % is scaled to controls: 0 for no effect and ±100 for the full control effect.

SMILES	TDP1 cell CPT	TDP1 cell noCPT	ELG1 DNA repair	HT1080NT lethal	HT1080 IDH1KD tx	IL-1B inflam inh
CC(C)(C)NC(=O)C(c1ccco1)N(C(=O)Cn1nnc(-c2ccc(F)cc2)n1)c1ccccc1F (stereo not drawn)	29µM*	16µM*	?	-19%	?	?
C=CCNc1nc(Nc2ccc(OC)c(OC)c2)c2sc(-c3ccccc3)cc2n1	1.8µM*	1.6µM*	nt	5.2µM*	5.8µM*	-108*
Cc1cc(C2=NNC(=NC3CCCCC3)SC2)c(C)n1-c1c(C)n(C)n(-c2ccccc2)c1=O	-5%	?	?	-16%	-18%	-4
CN(C)c1ccc(CNC(=O)c2ccc3nc(Cc4ccccc4)oc3c2)cc1	?	21µM*	nt	nt	nt	nt
COc1cccc(OC)c1C(=O)N1CCN(Cc2c[nH]c3ccccc23)CC1	-28%	-28%	nt	-2%	-2%	0
O=C(/C=C/c1cccs1)c1cc(Cl)ccc1O	16µM*	?	0%	-3%	-12%	-21
Cc1nn(-c2ccccc2)c(Cl)c1C(=O)OCC(=O)NCCc1ccccc1	?	?	?	-1%	-4%	?
O=C(c1cnn2c1NC(c1ccco1)CC2C(F)(F)F)N1CCN(c2cccc(Cl)c2)CC1 (stereo not drawn)	16µM*	8.2µM*	10µM*	15µM*	18µM*	-12
COc1ccc(S(=O)(=O)N2CCN(C(=O)CCNC(=O)c3ccccc3Cl)CC2)cc1	-15%	-24%	3%	-4%	1%	-3
Cc1ccc(C(C)(C)C)c(OCCOCCN2CCCC2)c1	15µM*	?	-9%	3%	1%	-8
CC(C)OCCCNC(=O)CN1C(=O)/C(=C/c2ccccc2)Sc2ccccc21	?	?	?	-1%	-1%	0
COc1ccc(S(=O)(=O)N2CCC(c3cc(-c4cccc5ccccc45)n[nH]3)CC2)cc1	?	?	-7%	-2%	-20%	-19
CC1CCN(CC(=O)Nc2cccc(C(=O)Nc3cccc(C(F)(F)F)c3)c2)CC1	?	16µM*	?	16µM*	23µM*	-75*
CCc1ccccc1Nc1nn2c(=O)c3ccc(C(=O)NCCc4ccccc4)cc3nc2s1	10µM*	23µM*	nt	nt	nt	nt
CCn1cc(C(=O)N(C)c2cc(C)ccc2C)c2cc(OC)c(OC)cc2c1=O	26µM*	21µM*	nt	nt	nt	nt
O=C(N=C1SC2CS(=O)(=O)CC2N1CCc1ccc(F)cc1)C1CCCCC1 (stereo not drawn)	-21%	-4%	-1%	1%	13%	-8
CCN1CCN(CCNC(=O)c2ccc3nc(-c4cccc(C)c4)c(-c4cccc(C)c4)nc3c2)CC1	16µM*	16µM*	25%	-2%	-21%	0
CC(=O)Nc1ccc(S(=O)(=O)N2CCN=C2c2ccccc2)cc1	-8%	8%	8.2µM*	-4%	0%	-9
C[C@H]1CN([C@@H](C)CO)C(=O)Cc2cc(NC(=O)Cc3ccccc3)ccc2O[C@H]1CN(C)C(=O)Nc1cccc2ccccc12	-22%	-12%	10%	-2%	0%	-2
COc1ccc(S(=O)(=O)N2CCC[C@H]2C(=O)N2CCC[C@H]2C(=O)NCc2ccccc2)cc1C	?	?	nt	1%	11%	0
N/C(=N\N=C/c1ccc(F)cc1)N/N=C\c1ccc(F)cc1	?	?	-2%	4%	1%	-21
COC(=O)c1ccc2nc(-c3ccco3)c(Cc3cccc(Cl)c3)n2c1	?	16µM*	nt	1%	12%	24
Cn1c(=O)n(Cc2ccc(Cl)cc2)c(=O)c2c1nc1n2CCN1Cc1ccco1	?	15µM*	26µM*	-10%	1%	-1
CN(C)C1(CNC(=O)C2CCC(=O)N(CCc3ccc(Cl)cc3)C2)CCCCC1 (stereo not drawn)	5%	-4%	19%	5%	-1%	-15
CCOc1ccc(C(=O)Nc2cccc(C(=O)OCc3cc(=O)n4cc(C)sc4n3)c2)cc1	4%	-4%	nt	nt	nt	nt
SMILES	TDP1 cell CPT	TDP1 cell noCPT	ELG1 DNA repair	HT1080NT lethal	HT1080 IDH1KD tx	IL-1B inflam inh
CS(=O)(=O)c1ncc(Cl)c(C(=O)Nc2c(C(=O)c3ccc(Cl)cc3)oc3ccccc23)n1	?	3%	nt	nt	nt	nt
COCCNc1nc(NCc2ccc(NC(C)=O)cc2)c2sc(-c3ccccc3)cc2n1	3.3µM*	4.1µM*	nt	9.2µM*	?	0
Cc1ccc(-c2nn(-c3ccccc3)cc2C(N)=O)o1	-10%	-12%	5%	4%	2%	17
Cc1csc2sc(-c3ccnc(SCC(=O)NCc4ccccc4)n3)c(C)c12	0.73µM*	0.73µM*	-6%	3.3µM*	2.3µM*	75
N#Cc1c(Cl)nsc1NN	?	?	0%	?	?	-64*
COc1ccc(C(N)c2csc(Nc3nncc4ccccc34)n2)cc1 (stereo not drawn)	?	?	nt	?	?	-17
C#CCOCCOCCOCCNc1nc(N2CCN(C(=O)CCCCCCCCCCNC(=O)[C@H](CO)n3cc(CCCSC)nn3)CC2)nc(N2CCN(C(=O)CCCCCCCCCCNC(=O)[C@H](CO)n3cc(CCCSC)nn3)CC2)n1	8.2µM*	6.5µM*	-13%	0%	-10%	?
CC(=O)Nc1ccc2c(c1)C(=O)c1ccc(Cl)cc1-2	-23%	?	nt	0%	-18%	19
Cc1nn(C)cc1C(C)NC(=O)c1cc(COc2ccc(F)c(F)c2)on1 (stereo not drawn)	?	?	20%	-2%	-1%	-15
O=C(Nc1cccc(F)c1)Nc1cccc(Cl)c1	?	?	?	?	?	-88*
COc1cccc(NC(=O)CSc2nnnn2C2CCCCC2)c1	-11%	?	2%	-15%	-6%	-8
COc1ccccc1N1CCN(C(=O)CCCCCn2c(=S)[nH]c3cc4c(cc3c2=O)OCO4)CC1	?	10µM*	nt	-7%	2%	11
CC(CC(=O)O)Nc1ccccc1O (stereo not drawn)	21µM*	?	1%	4%	11%	-18
COc1ccccc1-c1ccc2ncnc(NCCNC(C)=O)c2c1	-24%	-2%	nt	nt	nt	nt
COc1ccccc1N(Cc1ccccc1)S(=O)(=O)c1cccc(C(=O)Nc2ccc(C)cn2)c1	?	?	?	-17%	-3%	-7

Assay outcomes: PubChem, National Center for Advancing Translational Sciences (NCATS)
